# Inconclusive results are not listed. Entries that show only a call come without a potency. Unmarked numbers belong to inactive results. Activity calls are given as the source filed them. Calls follow the shape of the dose curve; as a rule, active = well fitted inhibition curve with a large enough effect; inconclusive = small, poorly fitted or top-dose-only effect; inactive = flat fitted curve, though single readings scatter. Where a SMILES comes first, the peptide text is derived from it.
# What was measured:
# [1] = system: HEK293; test: Cytotoxic Profiling of Annotated Libraries Using Quantitative High-Throughput Screening (AID 1296008); conditions: Five cell lines viability, CellTiter-Glo ATP luminescence, 48-72 h; max response: hits give low values
# Outline: (§1)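 Cytotoxicity was measured as CellTiter-Glo ATP luminescence, read after 10 min at room temperature. Compound treatment of the cells lasted 48 or 72 hr at 37 degrees Celsius in a qHTS format.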
# [2] = system: HaCat; test: as above; conditions: Five cell lines viability, CellTiter-Glo ATP luminescence, 48-72 h; max response: hits give low values
# Outline: as §1
# [3] = system: NIH3T3; test: as above; conditions: Five cell lines viability, CellTiter-Glo ATP luminescence, 48-72 h; max response: hits give low values
# Outline: as §1
# [4] = system: HACAT; test: qHTS assay to identify novel small-molecules to repurpose for Merkel cell carcinoma treatment (AID 1296009); conditions: MCC and control cell lines, CellTiter-Glo viability, 72 h; at 44.8 µM (top of the series) unless noted
# Outline: (§2)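 After compound transfer in DMSO, plates were kept 72 hr at 37 degree celsius. Luminescent ATP signal from CellTiter-Glo served as viability measure, normalized against DMSO and no-cell controls.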
# [5] = system: MCC-13; test: as above; conditions: MCC and control cell lines, CellTiter-Glo viability, 72 h; series mostly up to 46 µM
# Outline: as §2
# [6] = system: MKL-1; test: as above; conditions: MCC and control cell lines, CellTiter-Glo viability, 72 h; series mostly up to 46 µM
# Outline: as §2
# [7] = system: MKL-2; test: as above; conditions: MCC and control cell lines, CellTiter-Glo viability, 72 h; series mostly up to 46 µM
# Outline: as §2
# [8] = system: MCC-26; test: as above; conditions: MCC and control cell lines, CellTiter-Glo viability, 72 h; series mostly up to 46 µM
# Outline: as §2
# [9] = system: HEK293T; test: as above; conditions: MCC and control cell lines, CellTiter-Glo viability, 72 h; at 44.8 µM (top of the series) unless noted
# Outline: as §2
# Also: nearly all actives have a fitted effect of over 60% in size.
# Potency is read from the fitted curve at half-maximal effect.
SMILES,max response [1] [%],outcome [2],max response [3] [%],outcome [4],Potency [5],Potency [6],Potency [7],Potency [8],outcome [3],Potency [1],outcome [1],max response [2] [%],outcome [9]
CCOCCn1c(C2CCN(CCc3ccc(C(C)(C)C(=O)O)cc3)CC2)nc2ccccc21,-1.51,inactive,-0.532,inactive,inactive,inactive,inactive,,,,,,
CCN(CC)CC(=O)Nc1c(C)cccc1C(=O)OC,2.01,inactive,1.11,inactive,inactive,inactive,inactive,inactive,,,,,
CCn1ccc(NS(=O)(=O)c2ccc(N)cc2)nc1=O,-20.6,inactive,,inactive,inactive,inactive,inactive,inactive,inactive,,,,
CO[C@@H]1[C@@H](O[C@@H]2O[C@H](C)[C@@H](O[C@H]3C[C@@](C)(O)[C@@H](O)[C@H](C)O3)[C@H](N(C)C)[C@H]2O)[C@@H](CC=O)C[C@@H](C)[C@@H](O[C@@H]2CC[C@H](N(C)C)[C@@H](C)O2)/C=C/C=C/C[C@@H](C)OC(=O)C[C@H]1OC(C)=O,,inactive,-2.54,inactive,inactive,inactive,inactive,inactive,,8.41 µM (active),,,
NS(=O)(=O)c1cc(C(=O)NN2C[C@H]3[C@H]4CCC(C4)[C@H]3C2)ccc1Cl,4.38,inactive,,inactive,inactive,inactive,inactive,inactive,inactive,,,,
Cc1onc(-c2ccccc2)c1C(=O)Cl,0.397,inactive,4.1,inactive,inactive,inactive,inactive,inactive,,,,,
O=C1CCCc2c(O)cccc21,-4.98,inactive,-15.1,inactive,inactive,inactive,inactive,inactive,,,,,
c1ccc2c(c1)CCc1ccccc1N2,,,,,inactive,inactive,inactive,inactive,inactive,,inactive,-8.39,inactive
O=C(O)Cn1cnnn1,,,-2.11,,inactive,inactive,inactive,inactive,,,inactive,1.64,inactive
Nc1nc(=O)n([C@@H]2O[C@H](CO)[C@@H](O)[C@@H]2F)cc1I,,,-21.4,,,inactive,inactive,inactive,,,inactive,3.07,inactive
COc1cc(C(=O)OC(COCCC(C)C)CN2CCOCC2)cc(OC)c1OC (stereo unspecified),,,3.87,,inactive,inactive,inactive,inactive,,,inactive,-1.64,inactive
C[N+]1(CC2COC(c3ccccc3)(c3ccccc3)O2)CCCCC1 (stereo unspecified),,,-38.8,,inactive,inactive,,inactive,,10 µM (active),,-14.4,
CCC(=O)O[C@H]1[C@H](O[C@@H]2[C@@H](C)[C@H](O[C@H]3C[C@@](C)(OC)[C@@H](O)[C@H](C)O3)[C@@H](C)C(=O)O[C@H](CC)[C@@](C)(O)[C@H](O)[C@@H](C)C(=O)[C@H](C)C[C@@]2(C)O)O[C@H](C)C[C@@H]1N(C)C,,,1.01,,inactive,inactive,inactive,inactive,,,inactive,0.29,inactive
O=C(O)Cn1c(=O)n(Cc2ccc(Br)cc2F)c(=O)c2ccc(Cl)cc21,,,,,inactive,inactive,inactive,,inactive,,inactive,0.662,inactive
CCS(=O)(=O)c1ccc(OC)c(C(=O)OC)c1,,,,,inactive,inactive,inactive,inactive,inactive,,inactive,4.82,inactive
Cc1c(F)cc2c(=O)c(C(=O)O)cn3c2c1CCC3C (stereo unspecified),,,-8.9,,inactive,inactive,inactive,inactive,,,inactive,-5.41,inactive
CCOc1c(N2CCOCC2)cnn(C)c1=O,,,-0.145,,inactive,inactive,inactive,inactive,,,inactive,-2.94,inactive
COc1cc(/C=C/C(N)=O)cc(OC)c1OC,,,,,inactive,inactive,inactive,inactive,inactive,,inactive,2.61,inactive
Nc1ccc(C(=O)N2CC3CC(CN(Cc4ccccc4)C3)C2)cc1,,,,,inactive,inactive,inactive,inactive,inactive,,inactive,3.27,inactive
Nc1cc(C(F)(F)F)ccc1S,-4.91,inactive,,inactive,,,11.9 µM (active),,inactive,,,,
C/C(=N\O)[C@@H](C)NCC(C)(C)CN[C@H](C)/C(C)=N/O,-22.3,,-0.119,,inactive,inactive,inactive,inactive,,,,-13.6,
O=[N+]([O-])c1cncn1CCN1CCOCC1,3.5,,2.27,,inactive,inactive,inactive,inactive,,,,-14.4,
O=C1NC(c2ccccc2)(c2ccccc2)C(=O)N1COP(=O)(O)O,,,,,inactive,inactive,inactive,inactive,inactive,,inactive,-3.47,inactive
CC(=O)N[C@@H](CO)C(=O)N[C@@H](CC(=O)O)C(=O)N[C@@H](CCCCN)C(=O)N1CCC[C@H]1C(=O)O (Ac-SDKP-OH),0.0413,,-0.894,,inactive,inactive,inactive,inactive,,,,-26.1,

# Source: PubChem BioAssay (NCATS)
